{"source": "PubChem BioAssay", "note": "The source made the active and inactive calls. Unless noted, the rule behind the calls is not given here.", "data": [{"tested_on": "not listed separately", "experiment": "human hepatoma cell viability loss – ATP luminescence, cytotoxicity control for P. falciparum antimalarial project, primary screen (AID 2303;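 active = inhibition above 50%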;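 note: 0% = DMSO wells and 100% = digitonin-killed cells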)", "details": "HepG2 viability, 24-48 h, at 10 µM, active compounds read high", "values": [{"smiles": "NC1=NC(=O)C(=Cc2cn(-c3ccccc3)nc2-c2cccc(S(=O)(=O)N3CCCC3)c2)S1", "inhibition": "-4% (inactive)"}, {"smiles": "N#Cc1ccc(S(=O)(=O)N2C(c3cccc([N+](=O)[O-])c3)C(C(=O)c3ccccc3)N(C3CCCCC3)C2c2cccc([N+](=O)[O-])c2)cc1", "note": "(stereo not given)", "inhibition": "16% (inactive)"}, {"smiles": "Nc1ncc(-c2ccccc2)cc1/C=C/c1cccnc1", "inhibition": "33% (inactive)"}, {"smiles": "O=C(/C=C/c1ccc(Cl)cc1)NCCCCCN1CCCN(C(=O)Nc2ccc(F)c(Cl)c2)CC1", "inhibition": "29% (inactive)"}, {"smiles": "Ic1cc(Nc2ncnc3ccsc23)ccc1OCc1ccccc1", "inhibition": "22% (inactive)"}]}, {"molecular_target": "L-lactate dehydrogenase (Plasmodium falciparum (isolate CDC / Honduras)) (UniProt Q27743)", "sequence (Q27743 whole entry, looked up)": "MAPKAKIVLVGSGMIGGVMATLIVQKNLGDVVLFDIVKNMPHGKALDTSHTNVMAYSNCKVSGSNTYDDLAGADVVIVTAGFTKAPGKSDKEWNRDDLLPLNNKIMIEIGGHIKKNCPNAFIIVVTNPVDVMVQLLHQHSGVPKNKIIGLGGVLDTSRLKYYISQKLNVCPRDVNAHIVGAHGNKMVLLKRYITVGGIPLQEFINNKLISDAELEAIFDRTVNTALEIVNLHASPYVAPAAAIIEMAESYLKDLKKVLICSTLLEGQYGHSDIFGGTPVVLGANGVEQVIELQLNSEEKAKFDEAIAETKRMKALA", "experiment": "PfLDH activity inhibition – cell lysate, 3D7 strain, counter-screen for P. falciparum growth inhibition project (AID 2304);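 note: 0% = vehicle and 100% = reference inhibitor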", "details": "P. falciparum 3D7 crude extract, LDH APAD/NBT absorbance; at 2 µM; active compounds read high", "values": [{"smiles": "N#Cc1cccc(C(=O)Nc2cccc(-c3ccc(C(=O)Nc4cccnc4)cc3)c2)c1", "inhibition": "-1% (inactive)"}, {"smiles": "Cc1ccc(Cl)cc1NC(=O)c1c(-c2ccccc2Cl)noc1C", "inhibition": "-1% (inactive)"}, {"smiles": "COc1cc(C)c(C(O)CNC(C)CCc2ccccc2)cc1C", "note": "(stereo not given)", "inhibition": "-2% (inactive)"}, {"smiles": "Cc1cc(N(C)C)nc(Nc2ccc(NS(=O)(=O)c3ccccc3)cc2)n1", "inhibition": "-1% (inactive)"}, {"smiles": "c1ccc(-c2cccc(-c3ccccn3)n2)nc1", "inhibition": "-1% (inactive)"}, {"smiles": "Cc1cc(NC2CCCC2)nc(Nc2ccccc2C)n1", "inhibition": "2% (inactive)"}, {"smiles": "CC1CCN(c2nc(C(=O)Nc3cccc4c3CCCC4)c(C(C)C)s2)CC1", "inhibition": "3% (inactive)"}, {"smiles": "Cc1cc(N[C@@H](CC(C)C)C(=O)NCCc2ccccc2)nc(NCCc2ccc(F)cc2)n1", "inhibition": "-1% (inactive)"}, {"smiles": "CCCNC(=O)C1Cc2cc(OC)c(OC)cc2C2(N1)C(=O)N(Cc1cccc(OC)c1)c1ccccc12", "note": "(stereo not given)", "inhibition": "3% (inactive)"}, {"smiles": "Cc1cc(NC(=O)CCCN2CCN(c3cccc(Cl)c3Cl)CC2)ccc1N1CCN(C(C)C)CC1", "inhibition": "-1% (inactive)"}]}]}
